Assay results as given in PubChem BioAssay AID651717 (Broad Institute, 2012).
The campaign covered roughly 1,200 compounds. About 950 (79%) were called active. So high a share suggests a set chosen from earlier hits. These entries were drawn from the full list. Results with a measured potency or affinity are listed apart. Unmarked numbers belong to inactive results.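 The calls were made as follows: active = signal rises and fitted curve reaches 40% activity at or below the top valid tested dose, in every replicate test; inconclusive = replicate tests give mixed calls; inactive = the rest, including activity in the opposite direction.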

Test: compounds raising Bmi1 reporter signal – mouse embryonic stem cells, luciferase, cherry-pick, esBAF inhibitor project, dose response (AID 651717);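 also: luciferase knocked into Bmi1 locus with EF-1a renilla as cell number control; rising ratio signals esBAF inhibition which derepresses Bmi1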
Conditions: mESC Bmi1-luciferase reporter, firefly/renilla ratio, 24 h, hits give high values; at 35 µM unless noted

In order of rising max activity:
1. C[C@H](CO)N1C[C@H](C)[C@@H](CN(C)C(=O)Nc2ccc3c(c2)OCO3)Oc2ncc(C#CC3(O)CCCC3)cc2C1=O  -4.31% [at 16 µM]
2. C[C@H](CO)N1C[C@H](C)[C@@H](CN(C)Cc2ccc(-c3ccccc3)cc2)Oc2ccc(NC(=O)CCCCCC(=O)Nc3ccccc3N)cc2CC1=O  16.8% [at 16 µM]
3. CC(C)(C)C(=O)[C@H]1[C@H](c2ccccc2)[C@@]2(N=C(c3ccccc3)OC2=O)C2c3ccccc3C=NN21 (stereo partly specified)  19% [at 16 µM]
4. CO[C@@H]1CN(C)C(=O)c2ccc(NC(=O)c3nc4ccccc4s3)cc2OC[C@@H](C)N(Cc2cncnc2)C[C@H]1C  21% [at 16 µM]
5. Cc1nc2cc(C(=O)O)ccc2s1  22% [at 16 µM]
6. O=C(Nc1ccc(F)c(Cl)c1)c1cc(C2CCCN(S(=O)(=O)c3cccc4cccnc34)C2)on1 (stereo unspecified)  29.2% [at 16 µM]
7. O=C(c1cc(COc2ccc(F)cc2F)on1)N1CC2C[C@@H]3CC1C[C@H](C2)C3  35.9% [at 16 µM]
8. CS(=O)(=O)Nc1ccc(C2=NN(S(C)(=O)=O)C(c3cccs3)C2)cc1 (stereo unspecified)  36.3% [at 16 µM]

In order of falling max activity:
1. CO[C@@H]1CN(C)C(=O)c2ccc(NC(=O)c3nc4ccccc4s3)cc2OC[C@@H](C)N(Cc2ccncc2)C[C@H]1C  38.8%
2. O=C(Cc1ccc(Cl)cc1)NC1CCCCCC1  37.5%
3. O=C(NCC[C@H]1CC[C@H](NC(=O)Nc2cc(F)ccc2F)[C@H](CO)O1)Nc1ccc(Cl)cc1  31.4%
4. CN(C(=O)c1cc2c(s1)-c1ccccc1S(=O)(=O)C2)c1ccccc1  29.1%
5. Cc1ccc(COc2ccccc2C(=S)N2CCCC2)cc1  28.7%
6. N=C1/C(=C/c2ccc(OCc3ccccc3)cc2)C(=O)N=C2SC(CC(=O)N3CCOCC3)=NN12  23.9%
7. O=C(NCCc1ccc(F)cc1)c1cccc(NC(=O)c2ccccc2)c1  21.2%
8. CO[C@@H]1CN(C)C(=O)c2ccc(NC(=O)c3nc4ccccc4s3)cc2OC[C@@H](C)N(Cc2cccnc2)C[C@H]1C  18.5%
9. O=C1C2C(c3cccc(/C=C/c4ccccc4)c3)CC=CC2C(c2ccc3ccccc3c2)N1Cc1ccccc1 (stereo unspecified)  17.2%
10. O=C(CNc1ccccc1F)Nc1cccc2ccccc12  -8.82%
11. Cc1ccc(S(=O)(=O)N[C@H]2CC[C@@H](CCNC(=O)Nc3ccc(Cl)cc3)O[C@H]2CO)cc1  -11.4%
12. C[C@H](CO)N1C[C@H](C)[C@H](CN(C)C(=O)Nc2ccc3c(c2)OCO3)Oc2c(NS(=O)(=O)c3ccccc3)cccc2C1=O  -12.7%
13. COC(=O)c1ccc(-c2ccc(OC)c([C@H]3[C@H]4C=CC[C@@H](C)[C@@H]4C(=O)N3Cc3ccccc3)c2)cc1  -14.1%
14. CCCNC(=O)Nc1ccc2c(c1)OC[C@@H](C)N(Cc1ccc(-c3ccccn3)cc1)C[C@@H](C)[C@H](OC)CN(C)C2=O  -20.1%
15. C[C@H](CO)N1C[C@H](C)[C@@H](CN(C)S(=O)(=O)c2cn(C)cn2)Oc2c(NC(=O)Nc3ccc4c(c3)OCO4)cccc2C1=O  -22.8%
16. C[C@H]1CN([C@@H](C)CO)C(=O)c2c(c3ccccc3n2C)-c2ccccc2CO[C@H]1CN(C)C(=O)Nc1ccc2c(c1)OCO2  -25.1%
17. C[C@H](CO)N1C[C@H](C)[C@H](CN(C)C(=O)Nc2ccc3c(c2)OCO3)OCc2ccccc2-c2c(n(C)c3ccccc23)C1=O  -46.6%

In order of rising max activity:
1. CN(C)C(=O)CCc1ccc2c3c([nH]c2c1)[C@]1(CCc2ccccc2)[C@@H](C(=O)N2CCCCC2)C[C@H](CC(=O)NCCC2=CCCCC2)C(=O)N1CC3  -35% [at 8 µM]
2. C[C@@H]1CCCCO[C@H](CN(C)S(=O)(=O)c2cn(C)cn2)[C@@H](C)CN([C@@H](C)CO)C(=O)c2cc(NC(=O)Nc3ccc4c(c3)OCO4)ccc2O1  -8.77% [at 8 µM]
3. Cc1noc(C)c1NC(=O)N(C)C[C@@H]1Oc2ncc(C#CC3CC3)cc2C(=O)N([C@@H](C)CO)C[C@H]1C  9.7% [at 8 µM]
4. C[C@@H]1CN([C@@H](C)CO)C(=O)c2cc(NC(=O)Cc3cn(C)c4ccccc34)ccc2O[C@H]1CN(C)C(=O)Nc1ccc2c(c1)OCO2  9.93% [at 8 µM]
5. C[C@H]1CN([C@@H](C)CO)C(=O)c2cccc(NC(=O)Nc3ccc(C(F)(F)F)cc3)c2O[C@@H]1CN(C)C  14.9% [at 8 µM]

In order of falling max activity:
1. CC(C)NC(=O)N(C)C[C@@H]1OCCCC[C@H](C)Oc2ccc(NC(=O)Nc3ccc4c(c3)OCO4)cc2C(=O)N([C@H](C)CO)C[C@@H]1C  11.4% [at 0.5 µM]
2. C[C@H]1CCCCO[C@H](CN(C)S(=O)(=O)c2cn(C)cn2)[C@@H](C)CN([C@@H](C)CO)C(=O)c2cc(NC(=O)Nc3ccc4c(c3)OCO4)ccc2O1  -6.42% [at 0.5 µM]

In order of falling max activity:
1. COc1ccc(S(=O)(=O)N2Cc3ccccc3CC2C(=O)Nc2ccc3c(c2)OCO3)cc1 (stereo unspecified)  17% [at 4.2 µM]
2. CC1CCCN(C(=O)c2ccc(Cl)c(S(=O)(=O)N3CCCCCC3)c2)C1 (stereo unspecified)  6.03% [at 4.2 µM]

In order of rising max activity:
1. C[C@@H]1CN([C@H](C)CO)C(=O)c2cc(NC(=O)Nc3ccc4c(c3)OCO4)ccc2O[C@@H](C)CCCCO[C@@H]1CN(C)S(=O)(=O)c1cn(C)cn1  -6.88% [at 1 µM]
2. COc1cccc(C(=O)Nc2ccc3c(c2)OC[C@@H](C)N(CCc2ccccc2)C[C@@H](C)[C@H](OC)CN(C)C3=O)c1  9.35% [at 1 µM]
